Reference: PubChem BioAssay (EPA / NIEHS)
Values joined by “and” are separate entries in the source; they are usually repeats but may differ in a detail not shown here. Identical values can stand only once. More than one record can exist for a structure, and the calls need not agree. Active and inactive are the calls of the source. How the source made its calls: active means hit-call score of the fitted dose curve at least 0.9, where 1 is the maximum; inactive means score below 0.9.

experiment: ATG_RORE_CIS: Attagene CIS-FACTORIAL HepG2 Assay for human RAR-related Orphan Receptor Element (RORE) (AID 2282959); conditions: HepG2 Attagene cis-factorial RORE reporter, mRNA; actives raise or lower the signal
Experimental: ATG_CIS is a cell-based, multiplexed-readout assay that uses HepG2, a human liver cell line, with measurements taken at 24 hours after chemical dosing in a 24-well plate.ATG_RORE_CIS is one of 52 assay component(s) measured or calculated from the ATG_CIS assay. It is designed to make measurements of mRNA induction, a form of inducible reporter, as detected with fluorescence intensity signals by Reverse transcription polymerase chain reaction (RT-PCR) and Capillary electrophoresis technology.Data from the assay component ATG_RORE_CIS was analyzed into 1 assay endpoint. This assay endpoint, ATG_RORE_CIS, was analyzed with bidirectional fitting relative to DMSO as the negative control and baseline of activity. Using a type of inducible reporter, measures of mRNA for gain or loss-of-signal activity can be used to understand the reporter gene at the transcription factor-level as they relate to the gene RORA and RORB and RORC. Furthermore, this assay endpoint can be referred to as a primary readout, because this assay has produced multiple assay endpoints where this one serves a reporter gene function. To generalize the intended target to other relatable targets, this assay endpoint is annotated to the nuclear receptor intended target family, where the subfamily is orphan.
Human liver HepG2 cells are transiently transfected with multiple reporter transcription units (MRTUs) in 6-well plates using FuGene 6 reagent (Roche; 3 ml FuGene/1 mg DNA). The MRTU constructs are regulated by a cis-regulating element (promoter). […] A major difference between the CIS and TRANS system is that in CIS activities of endogenous TFs are measured, whereas the TRANS assay evaluates changes in activities of exogenous, chimeric NR-Gal4 proteins. […] At the end of 24 hour incubation, total RNA was isolated using TriZol reagent (Invitrogen). The isolated RNA is then reverse-transcribed using oligo(dT) primer and Mo-MLV reverse transcriptase (Invitrogen) with DNAse I (Ambion) treatment for 30 min. The one-tenth of the produced cDNA was amplified by PCR using Taq DNA polymerase (Invitrogen) and two reporter sequence-specific primers. The PCR products were fluorescently labeled by primer extension with 6-arboxyfluorescein (6-FAM) 5'-labeled reporter sequence-specific primer (2 min at 95 C, 20 s at 68 C and 10 min at 72 C) and these products were digested with 5U of HpaI (New England Biolabs) for 2h at 37 C. The fragments were purified using Qiaquick PCR columns (Qiagen), analyzed on an ABI 3130xL genetic analyzer (Applied Biosystems) with peak positions identified by using a set of X-rhodamine (ROX)-labeled MapMarker1000 molecular weight standards (BioVentures). The raw capillary electrophoresis data was processed using Attagraph software (Attagene).

**Q.** With `O=c1cc[nH]cc1` as the compound, how does the outcome read?
**A.** Its outcome is “inactive”.

**Q.** With `CCCCCCOc1ccc(O)cc1` as the compound, how does the outcome read?
**A.** Its outcome is “inactive”.

**Q.** For `CN(C)C(=O)Nc1ccccc1`, which outcome is on record?
**A.** Its outcome is “inactive”.

**Q.** Which outcome does the source give for `Nc1cc([N+](=O)[O-])ccc1C(=O)O` here?
**A.** The outcome was “inactive”.

**Q.** With `CC(CO)c1ccccc1` (stereo not given) as the compound, how does the outcome read?
**A.** The outcome was “inactive”.

**Q.** For `Cc1cccc(C)c1`, which outcome is on record?
**A.** Its outcome is “inactive”.

**Q.** For `CCCCCCCCCCO[C@@H]1O[C@H](CO)[C@@H](O)[C@H](O)[C@H]1O`, which outcome is on record?
**A.** Its outcome is “inactive”.

**Q.** For `O=C(C=Cc1ccccc1)OCCCc1ccccc1`, which outcome is on record?
**A.** Its outcome is “inactive”.

**Q.** For `CC(=O)CCC(=O)O`, which outcome is on record?
**A.** Its outcome is “inactive”.

**Q.** For `CCCCOCC(C)OCC(C)O` (stereo not given), which outcome is on record?
**A.** The outcome was “inactive”.

**Q.** For `N#CCCCC(C#N)CCC#N` (stereo not given), which outcome is on record?
**A.** The outcome was “inactive”.

**Q.** Which outcome does the source give for `CC(O)CN` (stereo not given) here?
**A.** The outcome was “inactive”.

**Q.** For `N#CCCNCCC#N`, which outcome is on record?
**A.** Its outcome is “inactive”.

**Q.** With `COc1ccccc1NC(=O)CC(C)=O` as the compound, how does the outcome read?
**A.** Its outcome is “inactive”.

**Q.** For `Nc1ccc(O)c(N)c1`, which outcome is on record?
**A.** Its outcome is “inactive”.

**Q.** With `C=C(C)CCCC(C)CCO` (stereo not given) as the compound, how does the outcome read?
**A.** The outcome was “inactive”.

**Q.** For `C=CC(C)(CCC=C(C)C)OC(=O)CC` (stereo not given), which outcome is on record?
**A.** Its outcome is “inactive”.

**Q.** With `CC(=O)Oc1c(C)c(C)c2c(c1C)CC[C@@](C)(CCC[C@H](C)CCC[C@H](C)CCCC(C)C)O2` as the compound, how does the outcome read?
**A.** The outcome was “inactive”.

**Q.** For `NC(N)=S`, which outcome is on record?
**A.** Its outcome is “inactive”.

**Q.** For `OCCCO`, which outcome is on record?
**A.** The outcome was “inactive”.

**Q.** For `CCC(C)COC(=O)CC(C)C` (stereo not given), which outcome is on record?
**A.** Its outcome is “inactive”.

**Q.** For `C=C(C)C(N)=O`, which outcome is on record?
**A.** Its outcome is “inactive”.

**Q.** Which AC50 does the source give for `C=CCOC(=O)/C=C\C(=O)OCC=C` here?
**A.** Its AC50 is 11.3 µM (active).

**Q.** With `CC(C)C(=O)c1ccccc1` as the compound, how does the outcome read?
**A.** Its outcome is “inactive”.

**Q.** Which outcome does the source give for `C=CC(=O)OCC(CO)(COC(=O)C=C)COC(=O)C=C` here?
**A.** The outcome was “inactive”.

**Q.** For `Cc1ccccc1S`, which outcome is on record?
**A.** The outcome was “inactive”.

**Q.** For `CCC(=O)OC/C=C(\C)CCC=C(C)C`, which outcome is on record?
**A.** The outcome was “inactive”.

**Q.** With `CC1(C)[C@H](C=C(Cl)Cl)[C@H]1C(=O)OCc1cccc(Oc2ccccc2)c1` as the compound, how does the outcome read?
**A.** Its outcome is “inactive”.

**Q.** With `CCCCCCCCCO` as the compound, how does the outcome read?
**A.** Its outcome is “inactive”.

**Q.** With `C=C(C)C(=O)OCCC(C)OC(=O)C(=C)C` (stereo not given) as the compound, how does the outcome read?
**A.** Its outcome is “inactive”.

**Q.** For `Cc1cc(O)c(C)c(C)c1O`, which outcome is on record?
**A.** The outcome was “inactive”.

**Q.** For `NC(=O)c1cccnc1`, which outcome is on record?
**A.** The outcome was “inactive”.

**Q.** For `Brc1cc(Br)cc(Br)c1`, which outcome is on record?
**A.** Its outcome is “inactive”.

**Q.** For `COc1ccc(N)c(C)c1`, which outcome is on record?
**A.** Its outcome is “inactive”.

**Q.** For `c1ccc(Sc2ccccc2)cc1`, which outcome is on record?
**A.** The outcome was “inactive”.

**Q.** For `CNC(=C[N+](=O)[O-])NCCSCc1ccc(CN(C)C)o1`, which outcome is on record?
**A.** Its outcome is “inactive”.

**Q.** With `CCCC1CCC(=O)CC1` as the compound, how does the outcome read?
**A.** The outcome was “inactive”.

**Q.** With `C=CC(O)CCCCC` (stereo not given) as the compound, how does the outcome read?
**A.** Its outcome is “inactive”.

**Q.** Which results are given for `C#C[C@]1(O)CC[C@H]2[C@@H]3CCc4cc(O)ccc4[C@H]3CC[C@@]21C`?
**A.** outcome: inactive; AC50: 67.3 µM (active) and 60.7 µM (active) and 26.4 µM (active)
